Data published in ChEMBL document CHEMBL3988442, “University of Dundee, Small-Polar-MMV Screening Library” (2021).
Among all 48,000 compounds or so, about 13,000 (27%) showed an effect of 50% or more. The list shows a part of the results.

Each compound was assayed on Wolbachia pipientis (assay: Anti-Wolbachia Cell-Based Screen). Settings: 5 µM.
Type: functional
Set-up: scale not given: in the data most compounds retested in dose-response had high values

SMILES | Percent Effect [%]
Cn1ccnc1CCNC(=O)C1CCCN(Cc2cccc(F)c2)C1 (centres undefined) | -2.372
CN(C)C(=O)c1nc(-c2ccc(S(C)(=O)=O)cc2)c2cnccn12 | 107.6
COc1ncc(-c2nccn2C(C)CCn2cccn2)cn1 (centres undefined) | -0.87
CNC(=O)NCC(=O)N(C)C(c1ccc(Cl)cc1)c1cccnc1 (centres undefined) | 108.8
O=C(CCc1nccs1)N1CCC(N2CCNC2=O)CC1 | -13.84
Cc1nc(N(C)C2CCCCC2)ncc1C(C)NC(=O)c1cccnc1 (centres undefined) | 7.363
O=C1CCC2(CCNCC2)CN1CCCNc1cccnc1 | -8.003
CCOCC(O)CN1CCN(C(=O)c2ccc(OC)cc2F)CC1 (centres undefined) | 5.863
Fc1ccccc1CC1CCN(Cc2ccccn2)CC1 | -1.082
O=C1CCCN1CCN1CC[C@@]2(O)CCN(c3ncccn3)C[C@H]2C1 | -11.72
Cc1ncc(C(=O)N2CC[C@@]3(O)CCN(C4CCCCC4)C[C@H]3C2)cn1 | 8.568
CCCc1nnc(N[C@H](C)c2ccc(OC)cc2)o1 | -12.73
O=C(c1cc(C2CC2)[nH]n1)N1CCCC(n2cncn2)C1 (centres undefined) | 0.773
CC(NC(=O)Cn1cccn1)c1ccc2c(c1)OCCO2 (centres undefined) | 96.81
CS(=O)(=O)NC1CCN(C(=O)CCn2cccn2)CC1 | -7.028
O=C(Cn1cc(Cl)cn1)Nc1ccc2c(c1)OCCCO2 | -3.42
O=C(C1CC1)N1CCCCCC1C1CCN(c2ncccn2)CC1 (centres undefined) | -21.65
CN(Cc1ccc(F)cc1)C(=O)CN1CCCCC1Cn1cncn1 (centres undefined) | -13.17
CC(C)Nc1ccc2c(c1)C1(CCOCC1)C(=O)N2c1ccsc1 | -5.936
C=C(C)COc1cccc(CNCc2nc3ccccc3c(=O)[nH]2)c1 | -21.19
CN(Cc1ccsc1)C(=O)CN1CCOC(Cn2cncn2)C1 (centres undefined) | 122.3
CN(C)c1cccc(C(=O)N2CCCSCC2CN2CCCC2)c1 (centres undefined) | 112.4
CSc1c[nH]nc1NS(=O)(=O)c1cc(F)ccc1C | -3.23
Cc1ccc(CN(CCN(C)C)Cc2nc3ccccc3[nH]2)s1 | -0.2455
NCC1Cc2cc(-c3nccc(N4CCC(O)CC4)n3)cc(F)c2O1 (centres undefined) | -9.833

SMILES | Percent Effect [%]
Cc1nc(C2CCN(C(=O)COC(C)C)CC2)cc(N2CCOCC2)n1 | 30.46
CCCn1ccc(C(=O)N2CCOC(c3nc(-c4cccs4)no3)C2)n1 (centres undefined) | 4.055
COc1cccc(Nc2nc(C3CCCNC3)c3sc(C)c(C)n23)c1.Cl (centres undefined) | 119.3
COc1cc(NC2CCCNC2)cc(OC)c1 (centres undefined) | -9.333
CS(=O)(=O)N1CCCC12CCCN(C(=O)c1ccc[nH]1)C2 (centres undefined) | -4.016
CCOc1ccnc(N2CCN(C(=O)c3cc(Cl)c[nH]3)CC2)n1 | -0.9133
Cc1ccc2c(c1)C(NC1CCN(C)CC1)CCCO2 (centres undefined) | 0.3143
COc1cccc(Cl)c1C(C(=O)O)N(C)Cc1nnc(C)o1 (centres undefined) | 7.233
Cc1csc(N2CCN(C(=O)c3cc(C4CC4)[nH]n3)CC2)n1 | -15.84
Cc1nc(C(=O)N2CCC(c3cc(CCO)n(C)n3)C2)co1 (centres undefined) | 113
O=C(NC1CCCC1)N1C[C@H]2CN(c3ccccn3)C[C@@]2(C(=O)O)C1 | -9.055
CCN1CC[C@@]2(C(=O)N(C)C)CCN(S(=O)(=O)c3ccccc3)CC[C@@H]12.O=C(O)C(F)(F)F | 1.516
COc1ncc(C)cc1NC(=O)COCC(F)(F)F | -3.698
Nc1nnc(CCCNc2ncnc3c2CCN(C(=O)C2CC2)C3)s1 | 2.255
Cc1ccnn1CC(=O)Nc1cc(-c2ccncc2)[nH]n1 | -6.833
Cc1noc(C)c1C(=O)N1C[C@H]2CCC[C@@]2(COc2ccccn2)C1.O=C(O)C(F)(F)F | -9.504
Cc1ccc(CN2C[C@H](NC(=O)c3nccn3C)[C@H]3OCCC[C@H]32)o1 | 104.4
CCC(CN1CCCCC1)NC(=O)C1(c2ccc(F)cc2)CC1.O=C(O)CC(O)(CC(=O)O)C(=O)O (centres undefined) | 147.4
CC(C)(O)CCc1cccc(C(=O)N[C@@H](CO)C(N)=O)c1 | 1.69
CC(C)=CCN1CCN(C(=O)CSc2ccccn2)[C@H]2CS(=O)(=O)C[C@H]21 | 6.252
CC(C)c1cc(NCC2(CO)CCCC2)ncn1 | 7.781
Cc1nc(C)n(CC2CCCN2CC(=O)NCCc2ccccc2)n1 (centres undefined) | 5.202
CC(C)c1nc(C2CCCN(C(=O)CCn3cncn3)C2)no1 (centres undefined) | 109.8
OCC1CCCN1c1cc(NCc2ccsc2)ncn1 (centres undefined) | 106
COC(=O)c1cnc2c(c(C)nn2C)c1OC | 97.33

SMILES | Percent Effect [%]
O=C(C[S+]([O-])Cc1cccc(C(F)(F)F)c1)NC1CCCC1 (centres undefined) | -0.5467
COCCn1ccnc1C1CCN(c2cccc(C(=O)O)n2)CC1 | -10.3
COc1ccc(N2CCC(N(C)C(=O)Nc3ccncc3)CC2)cc1 | 86.34
CCN(C(=O)CN1CCCC1Cc1ccccc1)c1ccccc1 (centres undefined) | 22.38
O=C(C1=CCCCC1)N1CCO[C@H]2[C@H](Oc3ccccn3)CC[C@@H]21.O=C(O)C(F)(F)F | -5.477
Cc1cc(CN(C)C(=O)C2CCCN(C(N)=O)C2)no1 (centres undefined) | 12.67
c1ccc(CN2CCC(NCCSc3cnn[nH]3)CC2)cc1 | -22.28
Cn1cnc2c1CCN(Cc1nc(Cc3ccccc3)no1)C2 | -6.335
Cn1cc(C(=O)N[C@@H]2CN(Cc3cccs3)[C@@H]3CCCO[C@@H]32)cn1.O=C(O)C(F)(F)F | -10.01
CCOc1ncccc1C(=O)NC1CC(=O)N(CC(F)(F)F)C1 (centres undefined) | -4.406
Cc1c(C(=O)N2CCC(c3nc(C)n4ccsc34)CC2)cnn1C | 112.4
CSCCC(=O)NCc1cc2n(n1)CCCN(C1CCCCC1)C2 | 170.8
CCCc1nc(CN2CCCC2Cn2cccn2)cs1 (centres undefined) | -10.42
CN1CCN(c2ncc3c(c2C(=O)O)CCN(C2CCOC2)C3)CC1.O=C(O)C(F)(F)F.O=C(O)C(F)(F)F (centres undefined) | 2.308
COc1cccc(CN2CCC3(CC2)CCN(C(=O)[C@@H]2CCCO2)C3)c1.O=C(O)C(F)(F)F | 105.3
O=C(COc1ccccc1)N(Cc1ccncc1)C1CC1 | -3.212
COc1ccsc1C(=O)N1CCCC(n2nc(C)nc2C)C1 (centres undefined) | -12.01
COc1ccc(-c2cc3nn(CC(N)=O)c(=O)n3c(C)n2)cc1 | 110.8
O=C(CCCOc1cccc(F)c1)N1CCCC(n2cccn2)C1 (centres undefined) | 116.5
COc1ccc(C(=O)N2CCCC3(CCCC(=O)N3C)C2)cc1 (centres undefined) | 91.19
CC(=O)N1CCC(c2nccnc2CNC(=O)c2cc[nH]n2)CC1 | 109.1
CCOc1ccc(Cl)c(C(=O)N2CCCN(CC(N)=O)CC2)n1 | 93.33
Cl.O=C(C1CCCCC1)N1CCC2(CC1)CNCc1ccccc12 | 2.33
Cc1ccc(C)c2c(C)c(C(=O)NCCC(=O)N3CCOCC3)oc12 | 9.055
CCCN(CC(F)(F)F)C(=O)c1cc(F)cc2[nH]cnc12 | -1.946

SMILES | Percent Effect [%]
CC(C)c1ccc(OCCC(=O)NCCC(=O)N(C)C)cc1 | 5.568
CCOc1cccc(NC(=O)c2cscn2)n1 | -16.65
OCC(CO)Nc1cccc(C(F)(F)F)n1 | -11.08
CCN(C)S(=O)(=O)N[C@H]1CN(c2ccc(F)cn2)C[C@@H]1C(C)C | 1.28
Cc1cccc(C(=O)NCCCN2CCN(c3ccccc3)CC2)c1 | 0.2933
Cc1csc(NC(=O)C2CCN(Cc3cccc4c3OCCO4)CC2)n1 | 93.8
Cc1cc(C)n(C2CCCN(C(=O)c3ccnc(N(C)C)c3)C2)n1 (centres undefined) | -18.09
Cn1ccc(C(=O)N2CCOC(c3ccc(C(N)=O)cn3)C2)n1 (centres undefined) | 91.81
CSC1(CNC(=O)NCc2sccc2C)CCOCC1 | -11.79
CN(c1ncc(S(N)(=O)=O)s1)C1CCc2ccccc21 (centres undefined) | 0.8223
CC(C#N)CNC(=O)Nc1ccc(Br)cc1 (centres undefined) | -11.38
COc1cc(C2(C(=O)N3CCN(CC(C)(C)O)CC3)CC2)ccc1C | -9.844
Cc1cccc(CN2C[C@@H]3COC[C@]3(CNC(=O)C3CCC3)C2)c1.O=C(O)C(F)(F)F | 92.72
CC(C)CCc1noc(CN2CCCN(C(=O)c3ccco3)CC2)n1 | -6.659
COc1ccc2[nH]cc(C(=O)N3C[C@@H](O)[C@H](N4CCOCC4)C3)c2c1 | 129.4
Cc1ccccc1-c1cccc(CN2C[C@H]3C(=O)NC[C@@]3(C(=O)O)C2)c1 | 6.685
COCc1n[nH]c2c1CN(Cc1ccccn1)C2.O=C(O)C(F)(F)F | -21.53
O=C(O)CC[C@@H]1CN(c2ncnc3[nH]ccc23)CC[C@@H]1N1CCOCC1 | -3.371
CCCc1cncnc1N1CCC(NCCc2ccc(O)cc2)CC1 | 1.389
CN(C)c1cc(C(=O)N2CCCCC2CNS(C)(=O)=O)ccn1 (centres undefined) | 130
CCC(NS(C)(=O)=O)c1ccccc1C (centres undefined) | -2.544
Cc1ccc(-c2n[nH]cc2CN(Cc2nccn2C)C(C)C)cc1C | -8.138
Cc1ccccc1CN(C)C(=O)CCc1nc(-c2nnc[nH]2)no1 | 4.436
Cc1cnc(N2Cc3cnn(Cc4ccc(F)cc4)c3C2)nc1N(C)C | 15.57
